A549 viability: kills or reduces viability of A549 cells in Nrf2 counter-screen; A549 ARE-Fluc cells, CellTiter-Fluor viability, 18-24 h; Potency, µM (doses to about 46 µM), hits mostly inhibitors; actives 0.16% (n = 390,000); AID 504648
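A549 ARE-Fluc cells in 5% FBS OPTI-MEM, 5000 cells/well, rested 2 h then exposed to compounds in concentration-response for 18-24 h at 37 °C. Viability by CellTiter-Fluor fluorescence (Ex 405/Em 525) after 30 min; luciferase luminescence (BugLite, 15 min, RT) read afterwards.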
Nrf2 inh: inhibitors of Nrf2 signaling. A549 ARE-Fluc reporter, luciferase luminescence, 18-24 h. Potency, µM (titrated, usually from 46 µM), usual class: inhibitors. actives 2.1% (n = 360,000). AID 504444; further: nearly all actives have a fitted effect of over 60% in size
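Two sequential reads on A549 ARE_Fluc cells exposed to compound for 18-24 h: a CellTiter-Fluor fluorescence read for viability, then a luciferase luminescence read for Nrf2/ARE activity.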
IDH1 R132H inh: inhibitors of human mutant IDH1 R132H. Potency, µM (titrated, usually from 76.6 µM), hits mostly inhibitors. O75874. AID 602179. actives 0.093% (n = 390,000). IDH1-R132H enzyme, NADPH consumption, diaphorase/resazurin fluorescence; further: nearly all actives have a fitted effect of over 65% in size
Target sequence (O75874 whole entry R132H, stated change not applied): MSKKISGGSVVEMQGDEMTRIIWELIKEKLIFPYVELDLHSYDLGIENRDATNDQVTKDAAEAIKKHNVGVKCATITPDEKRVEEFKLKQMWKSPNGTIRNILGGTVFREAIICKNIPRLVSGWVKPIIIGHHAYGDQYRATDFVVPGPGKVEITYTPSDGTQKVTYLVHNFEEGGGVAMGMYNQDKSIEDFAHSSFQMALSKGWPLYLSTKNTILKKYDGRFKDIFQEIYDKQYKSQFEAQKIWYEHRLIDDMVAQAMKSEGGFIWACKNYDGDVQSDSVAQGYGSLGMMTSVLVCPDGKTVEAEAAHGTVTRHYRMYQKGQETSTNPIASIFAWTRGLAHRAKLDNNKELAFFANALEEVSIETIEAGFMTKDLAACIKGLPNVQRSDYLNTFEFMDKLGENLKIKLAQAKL
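IDH1-R132H (0.5 ug/mL dispensed) in pH 7.5 Tris buffer was preincubated 30 min with compound, then given a substrate mix of 0.016 mM NADPH and 2 mM alpha-KG for 80 min at room temperature; remaining NADPH was read by diaphorase/resazurin fluorescence.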
Anesthetic bind: candidate novel general anesthetic via apoferritin binding; P02791; apoferritin/1-aminoanthracene competitive binding, fluorescence; Potency, µM (titrated, usually from 77.5 µM), most hits filed as inhibitors; actives 0.074% (n = 350,000); further: nearly all actives have a fitted effect of over 20% in size
Target sequence (P02791 2-175 limits assumed): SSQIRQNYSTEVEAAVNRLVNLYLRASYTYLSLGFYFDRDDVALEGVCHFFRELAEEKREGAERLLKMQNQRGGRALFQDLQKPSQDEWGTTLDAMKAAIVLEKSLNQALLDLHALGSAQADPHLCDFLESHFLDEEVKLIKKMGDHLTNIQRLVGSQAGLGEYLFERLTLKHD
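Probe: 1-aminoanthracene (50% saturated, PBS). Protein: horse-spleen apoferritin, 10 uM. Incubation: 10 min, room temperature. Detection: 380 nm excitation, 535 nm emission. Analysis: normalized response, four-parameter Hill.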
Nrf2 activator: activators of Nrf2 (ARE) signaling. actives 0.31% (n = 410,000). Potency, µM (highest dose often 46.1 µM), actives largely listed as activators. AREc32 ARE-luciferase reporter (MCF7-derived line), luminescence, 24 h; further: nearly all actives have a fitted effect of over 65% in size
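Steps: seed AREc32_Fluc cells (1000/well, 5% FBS OPTI-MEM); incubate overnight at 37 deg C; add 23 nL compound; incubate 24 hr; add Steady-Glo; hold 30 min RT; read luminescence.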
Giardia killer: Giardia lamblia killing | Giardia lamblia trophozoite viability | activity change, % at 7.66 µM, hits read low | actives 0.15% (n = 340,000) | AID 540267; in the data active means activity change below about -80%; inconclusive means between about -30% and that limit;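 further: parasites exposed to compound for two days anaerobically before the ATP read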
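Trophozoite viability was measured as ATP-dependent luminescence, read 15-30 min after reagent addition. Before that, parasites at 100 cells/well were exposed to compounds for 48 h, anaerobically, at 37 deg C.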
Each line names hits and unclear results; the compound was inactive in the other large screens. Only some compounds are listed: those with a hit (about 2.3% of all), similar ones and a draw of the others. Unless noted, the call rests on the fitted dose curve; in most records, active means well fitted curve in the direction sought with a large enough effect; inconclusive means small, poorly fitted or top-dose-only effect, or another doubt; inactive means no such curve, though single readings can be large; an effect the other way counts as inactive or inconclusive.

Cc1cc(C)cc(NC(=O)Cn2cc(C(=O)C3CCCCC3)c3ccccc32)c1	Nrf2 inh inconclusive (no result: Giardia killer)
CC(=O)c1cccc(NC(=O)CCS(=O)(=O)c2ccc(Br)s2)c1	none
CNC(=O)c1cc(Oc2ccc(NC(=O)Nc3ccc(Cl)c(C(F)(F)F)c3)cc2)ccn1	A549 viability inconclusive, Nrf2 inh 26µM (no result: Anesthetic bind)
Cc1ccccc1-n1nc(C)c2cc(C(=O)N3CCN(S(=O)(=O)c4ccc(Cl)cc4)CC3)sc21	Nrf2 inh 13µM
Cc1ccnc(Sc2ccc([N+](=O)[O-])cc2[N+](=O)[O-])n1	A549 viability inconclusive, Nrf2 inh inconclusive, Anesthetic bind inconclusive
COc1ccc(C2NN=C(c3ccc(C)cc3)S2)cc1 (configuration not stated)	Nrf2 inh inconclusive
CCc1ccc([C@@H]2CC=C(C(=O)O)[C@H](c3ccc(C(C)(C)C)cc3)N2S(=O)(=O)c2ccc(C)cc2)cc1	A549 viability inconclusive, Nrf2 inh 20.6µM (no result: Anesthetic bind)
CC(=O)c1ccc(N2CCN(C(=O)C3CCCN(S(=O)(=O)c4ccc(Br)s4)C3)CC2)cc1 (configuration not stated)	Nrf2 inh 16µM (no result: Giardia killer)
COc1ccc(C(=O)/C=C/C(=O)N(CC(=O)NC2CCCCC2)CC2CCCO2)c(O)c1 (configuration not stated)	A549 viability inconclusive, Nrf2 inh 21µM, Nrf2 activator inconclusive
O=[N+]([O-])c1ccc(C[n+]2ccc(Cc3ccccc3)cc2)cc1	Nrf2 inh inconclusive
Cc1ccc(Cn2ccc(NC(=O)c3noc4c3CCc3ccccc3-4)n2)cc1	Nrf2 inh inconclusive
CCc1ccc(S(=O)(=O)c2nnn(-c3ccc(F)cc3)c2N)cc1	Nrf2 inh 13µM (no result: Giardia killer)
Cc1ccccc1N(CC(=O)N/N=C/c1ccc(F)cc1)C(=O)c1ccccc1	none
Cc1ccc(C)c(Oc2cc(NC(=O)CCCn3nc(C)c([N+](=O)[O-])c3C)cc([N+](=O)[O-])c2)c1	A549 viability inconclusive, Nrf2 inh 23µM, Anesthetic bind inconclusive
Cc1noc(C)c1S(=O)(=O)N(C)C[C@H]1Oc2c(NC(=O)Nc3ccc(C(F)(F)F)cc3)cccc2C(=O)N([C@H](C)CO)C[C@@H]1C	Nrf2 inh 21µM, IDH1 R132H inh inconclusive (no result: Anesthetic bind)
COc1ccc(S(=O)(=O)N2CCN(Cc3ccccc3)CC2)c(C)c1	none
Cc1cccnc1NC(=O)c1ccc([N+](=O)[O-])o1	Nrf2 inh inconclusive, Nrf2 activator 22µM, Giardia killer inconclusive
O=C(/C=C/c1ccccc1Cl)Nc1cccc(O)c1	none
S=C(Nc1ccc(Cl)cc1)NC1CCCCC1	none
COc1ccc(N/C=C/C(=O)c2ccccc2)cc1	Nrf2 inh inconclusive
Cc1ccc(C)c(Cn2c(=O)n(CCCCC(=O)NCc3ccccc3Cl)c(=O)c3ccccc32)c1	none (no result: Giardia killer)
Cc1ccccc1C(=O)N1CCN(c2ccc(NC(=O)c3cccc(OC(C)C)c3)cc2)CC1	none
COc1ccc2c(c1)CCc1c(C(=O)Nc3c(C)nn(Cc4ccccc4)c3C)noc1-2	Nrf2 inh 21µM
CC(=O)c1c(C)[nH]c(C(=O)CSc2nc3ccccc3n2C)c1C	Nrf2 inh 15µM, Anesthetic bind inconclusive
CC(=O)c1cccc(Oc2cc(NN3CCCCC3)c([N+](=O)[O-])cc2[N+](=O)[O-])c1	A549 viability inconclusive, Nrf2 inh inconclusive, Anesthetic bind inconclusive
Cn1c(=O)n(C)c2cc(NS(=O)(=O)c3ccc(C(C)(C)C)cc3)c(NCc3ccccc3)cc21	A549 viability inconclusive, Nrf2 inh 10µM (no result: Giardia killer)
CC(C)(C)c1ccc(S(=O)(=O)N2CCC(c3nc4ccc(Cl)cc4[nH]3)CC2)cc1	A549 viability inconclusive, Nrf2 inh 16µM
Cc1ccc(S(=O)(=O)c2c(C)nn(C(C)(C)C)c2OC(=O)C2CCCC2)cc1	Nrf2 inh 21µM
O=C(c1ccc2c(c1)N(Cc1ccccc1Cl)C(=O)c1ccccc1S2)N1CCCC1	IDH1 R132H inh inconclusive (no result: Nrf2 inh, Giardia killer)
CCCCC(=O)Nc1ncc([N+](=O)[O-])s1	Nrf2 inh inconclusive, Anesthetic bind inconclusive, Giardia killer -90
CCC(C)c1cc([N+](=O)[O-])cc([N+](=O)[O-])c1OC(=O)OC(C)C (configuration not stated)	none (no result: A549 viability, Nrf2 inh, IDH1 R132H inh, Nrf2 activator, Giardia killer)
O=C(Nc1ccccc1C(=O)N/N=C/c1ccco1)c1ccc(Cl)cc1	Nrf2 activator inconclusive
COc1ccc(CN(Cc2ccccc2)C(=O)CN2CCN(C)CC2)cc1COc1ccc(NC(C)=O)cc1	none (no result: IDH1 R132H inh, Anesthetic bind, Nrf2 activator)
Cc1cccc(-c2nc(CSCC(=O)N3CCN(c4cccc(C)c4C)CC3)c(C)o2)c1	none (no result: Nrf2 inh, Giardia killer)
Cc1oc2c(c1C(=O)NCc1cccnc1)C(=O)c1ccccc1C2=O	A549 viability 2.6µM, Nrf2 inh 5.2µM, Giardia killer -86
Cc1ccc(C)c(CNC(=O)c2sc3ncnc(N(C)C4CCCCC4)c3c2C)c1	none (no result: Nrf2 inh, IDH1 R132H inh, Giardia killer)
C#CC[N+](CC)(CC)CC#Cc1cccc(Cl)c1	Nrf2 inh 10.3µM
Cc1cccc2cc(C#N)c(NCCNC(=O)NC3CCCCC3)nc12	Nrf2 inh 9.2µM
COc1cc(Cl)c(C)cc1NC(=O)c1cnn(-c2ccc(C)cc2)c1-n1cccc1	none (no result: Giardia killer)
Cc1ccc(S(=O)(=O)CC(=O)N2CCN(c3cccc(C(F)(F)F)c3)CC2)cc1	Nrf2 inh 23µM
CC(C)c1cc2c(s1)c1cnn(Cc3ccccc3F)c(=O)c1n2C	Nrf2 inh inconclusive (no result: IDH1 R132H inh, Anesthetic bind, Nrf2 activator, Giardia killer)
CCC/C=C(\CCC)C(NS(=O)(=O)c1cccs1)c1ccc(C(=O)OC)cc1 (configuration not stated)	none (no result: A549 viability, Nrf2 inh, IDH1 R132H inh, Nrf2 activator, Giardia killer)
O=C(Nc1nc(-c2cccs2)cs1)c1ccc([N+](=O)[O-])o1	Nrf2 activator inconclusive, Giardia killer -82 (no result: Anesthetic bind)
Cc1ccccc1C(=O)N1CCN(c2ccc(NC(=O)CSc3ccc(Cl)cc3)cc2)CC1	Nrf2 inh 21µM
Cc1cccc(NC(=O)c2cnc3sccn3c2=O)c1C	none (no result: A549 viability, Nrf2 inh, IDH1 R132H inh, Nrf2 activator, Giardia killer)
COC(=O)c1[nH]c2ccc(C)cc2c1NC(=O)CN1CCN(c2ccccc2)CC1	Nrf2 inh 18µM
Cc1ccc(CNC(=O)C(=O)NCCC2CCCCN2S(=O)(=O)c2ccc(C)cc2)cc1 (configuration not stated)	Nrf2 inh inconclusive (no result: Anesthetic bind)
Cn1c(=O)n(C)c2cc([N+](=O)[O-])c(N3CCN(C(=O)c4cccc(F)c4)CC3)cc21	Nrf2 inh 9.2µM, Anesthetic bind inconclusive
COc1ccc(C2Nc3ccccc3C(=O)N2Cc2ccccc2)cc1COc1cccc(C(F)(F)F)c1 (configuration not stated)	none (no result: IDH1 R132H inh, Anesthetic bind, Nrf2 activator, Giardia killer)
C=CC(=O)N1C/C(=C/c2ccc(Cl)cc2)C(=O)/C(=C\c2ccc(Cl)cc2)C1	A549 viability 23µM, Nrf2 inh inconclusive, IDH1 R132H inh inconclusive (no result: Anesthetic bind)
